Where “and” joins values, the source holds several entries; their conditions need not be identical. Equal values may be shown once. A number with no mark means an inactive call. Records with an inconclusive call do not appear. Entries that show only a call come without a potency. Calls of active or inactive are those of the source. Unless noted, calls come from the whole dose curve; as a rule, active = well fitted curve in the direction sought with a large enough effect; inconclusive = small, poorly fitted or top-dose-only effect, or another doubt; inactive = no such curve, though single readings can be large; an effect the other way counts as inactive or inconclusive.
What was measured:
[1] = Stat Signaling Pathway (AID 446; active = well fitted curve in either direction with a large enough effect, not every such curve was filed as active;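 note: ME-180 cervical cancer cells given 40 pM IL-6 alongside compound; SIE-controlled beta-lactamase reporter measured as 460/530 nm FRET emission ratio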)
Method in brief: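 Normalization used AC90 stimulation (300 pM IL-6) and AC90 inhibition (125 nM pan-JAK inhibitor at 40 pM IL-6). The underlying signal is SIE-driven beta-lactamase in ME-180 cells after 5 h IL-6 exposure with compound.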

[2] = Cell Viability - N2a (AID 540); conditions: N2a mouse neuroblastoma cell viability; activity change, negative = cytotoxicity: at 92.2 µM (top of the series);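 note: cells exposed to compound for 40 h at 37 °C; nearly all actives have a fitted effect of over 45% in size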
Method in brief: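 Cytotoxicity was scored as loss of cellular ATP in N2a cells, a mouse neuroblastoma line. Compounds are applied in a qHTS concentration series for 40 hr at 37 °C.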

[3] = Cell Viability - NIH 3T3 (AID 541); conditions: NIH 3T3 cell viability, qHTS; activity change, negative = cytotoxicity: at 92.2 µM (top of the series); note: nearly all actives have a fitted effect of over 25% in size; note: potency is the fitted concentration of half-maximal effect
Method in brief: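 Cells seeded at 1000/well, rested 5 hr at 37 °C, then dosed and incubated 40 hr at 37 °C. CellTiter-Glo added, 20 min room temperature, luminescence read. AC50 by Hill fit.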

[4] = Cell Viability - HUV-EC-C (AID 542); note: nearly all actives have a fitted effect of over 35% in size; note: potency is the fitted concentration of half-maximal effect
Method in brief: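 Cells were seeded at 1000 per well and incubated 5 hr at 37 °C before compound addition. After 40 hr at 37 °C, CellTiter-Glo reagent was added for 20 min and luminescence read. AC50 values came from Hill-equation modelling.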

[5] = Cell Viability - H-4-II-E (AID 543); note: nearly all actives have a fitted effect of over 35% in size; note: potency is the fitted concentration of half-maximal effect
Method in brief: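 Cells seeded at 1500 per well and rested 5 hr; compounds added; 40 hr incubation at 37 °C; CellTiter-Glo added, 20 min at room temperature; luminescence read. Hill-equation fits gave AC50.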

[6] = Cell Viability - SH-SY5Y (AID 544); conditions: SH-SY5Y neuroblastoma cell viability; viability change, negative = cytotoxic: at 92.2 µM (top of the series); note: nearly all actives have a fitted effect of over 55% in size; note: potency is the fitted concentration of half-maximal effect
Method in brief: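 Cells were plated at 1500 per well and allowed 5 hr at 37 °C. Compounds were added across a concentration range and incubated 40 hr at 37 °C. CellTiter-Glo was added for 20 min at room temperature before luminescence reading.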

[7] = Cell Viability - Renal Proximal Tubule (AID 545); conditions: renal proximal tubule cells viability; activity change, negative = cytotoxicity: at 91.7 µM (top of the series) unless noted; note: nearly all actives have a fitted effect of over 40% in size; note: potency is the fitted concentration of half-maximal effect
Method in brief: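 In this qHTS format, normal rat kidney-derived proximal tubule cells in complete culture medium receive compound titrations, then sit 40 hours at 37 °C before luciferase-based ATP quantitation; potency is reported as AC50 from concentration-response curves.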

[8] = Cellular Toxicity (caspase-3) HUV-EC-C (AID 656)
Method in brief: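 Concentration-dependent caspase 3/7 induction was assessed in HUV-EC-C cells exposed for 16 hours. Data scaled between DMSO and tamoxifen (100 uM) controls.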

[9] = Cellular Toxicity (caspase-3) Mesangial (AID 660); conditions: Potency: caspase-3 activation;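 note: combined caspase 3 and 7 activity read by Caspase-Glo luminescence; cells exposed to compound for 16 h before the caspase read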
Method in brief: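 Seed cells derived from normal human renal glomeruli, incubate 5 h, add compounds across concentrations and incubate 16 h at 37 °C. Caspase 3/7 activation is then quantified by luciferase light, with AC50 derived by Hill modeling.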

[10] = Cellular Toxicity (caspase-3) Hek293 (AID 664); conditions: HEK293 caspase-3 activation, DMSO = 0%, 100 µM tamoxifen = 100%; at 92.2 µM (top of the series);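 note: cells exposed to compound for 16 h at 37 °C before readout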
Method in brief: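 qHTS, HEK293 (human embryonic kidney), 16 h cpd exposure in complete medium. Caspase-3/7 activation = luminescence increase; normalized to DMSO/100 uM tamoxifen; Hill-fit AC50.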

[11] = Cellular Toxicity (caspase-3) NIH 3T3 (AID 666);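 note: caspase signal read after 16 h compound exposure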
Method in brief: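 Cells were plated at 1000 per well and incubated 5 hr at 37°C, then compound was added for 16 hr. Caspase-Glo 3/7 reagent followed for 20 min at room temperature before luminescence was read.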

[12] = Cell Viability - LYMP1-003 - Assay at 24 hr (AID 963); note: potency is the fitted concentration of half-maximal effect
Method in brief: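 Cytotoxicity is scored as a concentration-dependent fall in ATP-linked luciferase signal in human lymphoblastoid LYMP1-003 cells treated 24 hr at 37 C in complete culture medium.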

[13] = Cell Viability - LYMP2-003 (AID 965);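 note: cells exposed to compounds for 24 h before reading; nearly all actives have a fitted effect of over 50% in size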; note: potency is the fitted concentration of half-maximal effect
Method in brief: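 qHTS, human lymphoblastoid line, 2500 cells/well, complete medium. 24 h drug, 37 C. ATP-based luminescent readout; Hill-fit AC50.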

[14] = Cell Viability - LYMP2-015 (AID 971);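 note: cells exposed to compound for 24 h; nearly all actives have a fitted effect of over 55% in size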; note: potency is the fitted concentration of half-maximal effect
Method in brief: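 Cells are seeded at 2500 per well and incubated 5 hr at 37 C. Compounds are added across a concentration series for 24 hr at 37 C. CellTiter-Glo is added, and luminescence is read after 30 min at room temperature.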

[15] = Cell Viability - LYMP2-016 (AID 984);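 note: cells exposed to compound for 24 hours at 37 °C; nearly all actives have a fitted effect of over 55% in size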; note: potency is the fitted concentration of half-maximal effect
Method in brief: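 Concentration-dependent ATP depletion measured in LYMP2-016 lymphoblastoid cells, 24 h, 37 C; luciferase-based luminescent detection; Hill-equation AC50.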

[16] = Cell Viability - LYMP2-018 (AID 985);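 note: compound exposure lasted 24 hr at 37 °C; nearly all actives have a fitted effect of over 50% in size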; note: potency is the fitted concentration of half-maximal effect
Method in brief: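 Seed 2500 lymphoblastoid cells per well, incubate 5 hr at 37 C, add compound and incubate 24 hr at 37 C, add CellTiter-Glo, wait 30 min at room temperature, then read luminescence.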

[17] = target: Tumor necrosis factor (Homo sapiens) (UniProt P01375); assay: qHTS assay to identify small molecules that stimulate Tumor Necrosis Factor-alpha (TNF-alpha) secretion (AID 651757; active = well fitted curve in the direction sought with a large enough effect in the signal ratio; the % refers to the signal ratio)
Method in brief: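 Human monocytic THP-1 cells are plated, treated with compound and held at 37 C for 17 hrs. Labeled anti-TNF-alpha antibody mixture is then added; after 3 hr at room temperature, TR-FRET signal reports secreted TNF-alpha.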

[18] = target: Peroxisome proliferator-activated receptor alpha (Homo sapiens) (UniProt Q07869); assay: qHTS assay for small molecule agonists of the peroxisome proliferator-activated receptor alpha (PPARalpha) signaling pathway (AID 651778); conditions: PathHunter PPARalpha complementation, chemiluminescence, 6 h; max response: active compounds read high
Method in brief: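 Cells plated at 2,000/well and held overnight at 37 C, 5% CO2, then compound added by pin tool for 6 hr; after PathHunter detection reagent and 60 min at room temperature, chemiluminescence from enzyme complementation was read.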

[19] = qHTS assay for cell viability of the p53RE-bla HCT-116 cell line (AID 743292); note: nearly all actives have a fitted effect of over 55% in size; note: potency is the fitted concentration of half-maximal effect
Method in brief: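 ATP-based luminescent viability (CellTiter-Glo, 30 min RT) after 16 h compound treatment at 37 C of p53RE-bla HCT-116 cells, seeded at 4,000 cells/well and rested 5 h before dosing.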

[20] = Cellular Toxicity (caspase-3) MRC-5 (AID 659)
Method in brief: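 Apoptosis readout in MRC-5 cells: luciferase light generated after caspase 3/7 cleaves a peptide-aminoluciferin substrate, measured post 16 hr compound incubation at 37 °C.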

Chain of Tumor necrosis factor (Homo sapiens) (P01375 whole entry, looked up): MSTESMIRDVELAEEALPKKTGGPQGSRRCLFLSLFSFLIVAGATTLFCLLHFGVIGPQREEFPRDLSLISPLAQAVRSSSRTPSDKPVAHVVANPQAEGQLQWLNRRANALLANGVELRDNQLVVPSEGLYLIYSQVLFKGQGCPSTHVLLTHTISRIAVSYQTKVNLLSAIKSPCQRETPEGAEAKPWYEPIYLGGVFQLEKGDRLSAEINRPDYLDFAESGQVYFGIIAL
Chain of Peroxisome proliferator-activated receptor alpha (Homo sapiens) (Q07869 whole entry, looked up): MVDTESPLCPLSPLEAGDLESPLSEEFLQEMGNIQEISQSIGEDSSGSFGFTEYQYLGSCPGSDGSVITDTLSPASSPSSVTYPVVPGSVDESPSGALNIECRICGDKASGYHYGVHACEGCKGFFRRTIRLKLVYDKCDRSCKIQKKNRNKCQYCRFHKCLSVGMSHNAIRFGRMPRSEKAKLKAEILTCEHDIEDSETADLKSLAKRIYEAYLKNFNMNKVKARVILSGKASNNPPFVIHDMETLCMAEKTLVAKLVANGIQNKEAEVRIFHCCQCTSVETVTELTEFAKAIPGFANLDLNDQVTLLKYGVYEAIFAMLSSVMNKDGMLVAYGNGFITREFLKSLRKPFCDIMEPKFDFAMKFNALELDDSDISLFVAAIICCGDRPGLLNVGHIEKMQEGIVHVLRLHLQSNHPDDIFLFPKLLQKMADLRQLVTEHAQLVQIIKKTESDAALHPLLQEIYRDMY

CC(=O)[C@@H]1CC[C@@H]2[C@H]3CC[C@H]4C[C@@H](O)CC[C@]4(C)[C@@H]3C(=O)C[C@]21C
outcome [1]: inactive

O=C(CN1CCN(CCO)CC1)Nc1ccc(Cl)cc1C(=O)c1ccccc1
outcome [1]: inactive

CC(C)(O)[C@H]1[C@H]2OC(=O)[C@@H]1[C@]1(O)C[C@H]3O[C@]34C(=O)O[C@H]2[C@]14C (tested in a mixture with another compound)
outcome [1]: inactive

C=CCN1CC[C@]23c4c5ccc(O)c4O[C@@H]2C(=O)CC[C@@]3(O)[C@H]1C5
outcome [1]: inactive

O=[N+]([O-])c1ccc(O[C@H]2O[C@@H](CO)[C@@H](O)[C@@H](O)[C@@H]2F)c([N+](=O)[O-])c1
outcome [1]: inactive

COc1ccc2[nH]c3c(c2c1)CCN=C3C
outcome [1]: inactive

CCCN1CCC[C@H](c2cccc(C#N)c2)C1
outcome [1]: inactive

COc1ccc(OC)c([C@@H](O)[C@H](C)NC(C)(C)C)c1
outcome [1]: inactive

O=C1CC[C@]2(O)[C@H]3Cc4ccc(O)c5c4[C@@]2(CCN3CC2CC2)[C@@H]1O5
outcome [1]: inactive

CN1CC=C2C(C#N)=C(N)C(C#N)(C#N)C(c3ccncc3)C2C1 (configuration not stated)
outcome [1]: inactive

COCC(C)OC(=O)c1c(N)n(Cc2ccco2)c2nc3ccccc3nc12 (configuration not stated)
outcome [1]: inactive

N#CC(Cl)Cl
activity change, negative = cytotoxicity [2]: 13.8%
Potency [3]: inactive
Potency [4]: inactive
Potency [5]: inactive
Potency [6]: inactive
Potency [7]: inactive
outcome [8]: inactive
Potency [9]: inactive
caspase-3 activation [10]: 72.2% (active)
outcome [11]: inactive
Potency [12]: inactive
Potency [13]: inactive
Potency [14]: 12.6 µM (active)
Potency [15]: 25.1 µM (active)
Potency [16]: 12.6 µM (active)
Potency [17]: inactive
max response [18]: -3.95%
Potency [19]: 44.7 µM (active)

CC(C)[C@@]1(NC(=O)[C@@H]2C=C3c4cccc5[nH]cc(c45)C[C@H]3N(C)C2)O[C@@]2(O)[C@@H]3CCCN3C(=O)[C@H](Cc3ccccc3)N2C1=O
outcome [1]: inactive

COP(=O)(OC)O/C(=C\Cl)c1cc(Cl)c(Cl)cc1Cl
Potency [5]: inactive
viability change, negative = cytotoxic [6]: -89.6% (active)
Potency [7]: inactive
outcome [8]: inactive
outcome [20]: inactive
Potency [9]: inactive
caspase-3 activation [10]: -4.53%
outcome [11]: inactive
Potency [12]: inactive
Potency [13]: inactive
Potency [14]: inactive
Potency [15]: inactive
Potency [17]: inactive
max response [18]: -3%
Potency [19]: inactive

CC(C)CC(C)Nc1ccc(Nc2ccccc2)cc1 (configuration not stated)
activity change, negative = cytotoxicity [2]: -118% (active)
activity change, negative = cytotoxicity [3]: -113% (active)
Potency [4]: 25.1 µM (active)
Potency [5]: 50.1 µM (active)
Potency [6]: 25.1 µM (active)
activity change, negative = cytotoxicity [7]: -106% (active)
outcome [8]: inactive
outcome [20]: inactive
Potency [9]: inactive
caspase-3 activation [10]: 12.2%
Potency [12]: 50.1 µM (active)
Potency [13]: 39.8 µM (active)
Potency [14]: 39.8 µM (active)
Potency [15]: 50.1 µM (active)
Potency [16]: 31.6 µM (active)
max response [18]: -7.88%
Potency [19]: inactive

O=C(CCl)c1ccccc1
activity change, negative = cytotoxicity [2]: -113% (active)
Potency [3]: 15.8 µM (active)
Potency [5]: 15.8 µM (active)
Potency [6]: 7.94 µM (active)
outcome [8]: inactive
outcome [20]: inactive
Potency [9]: inactive
caspase-3 activation [10]: -9.68%
outcome [11]: inactive
Potency [12]: inactive
Potency [13]: 10 µM (active)
Potency [14]: 7.94 µM (active)
Potency [15]: 10 µM (active)
Potency [16]: 10 µM (active)
Potency [17]: inactive
max response [18]: -2.05% and -1.03%
Potency [19]: inactive

Nc1ccccc1C(=O)OCCc1ccccc1
activity change, negative = cytotoxicity [2]: -14.5%
Potency [4]: inactive
Potency [5]: inactive
Potency [6]: inactive
outcome [8]: inactive
outcome [20]: inactive
Potency [9]: inactive
caspase-3 activation [10]: -6.67%
Potency [12]: inactive
Potency [13]: inactive
Potency [14]: inactive
Potency [15]: inactive
Potency [16]: inactive
Potency [17]: inactive
Potency [19]: inactive

CCCCCCCCn1sccc1=O
activity change, negative = cytotoxicity [2]: -113% (active)
Potency [3]: 12.6 µM (active)
Potency [4]: 25.1 µM (active)
Potency [5]: 12.6 µM (active)
Potency [6]: 3.98 µM (active)
Potency [7]: 12.6 µM (active)
outcome [8]: inactive
outcome [20]: inactive
caspase-3 activation [10]: -9.61%
outcome [11]: inactive
Potency [12]: 25.1 µM (active)
Potency [13]: 6.31 µM (active)
Potency [14]: 3.16 µM (active)
Potency [15]: 6.31 µM (active)
Potency [16]: 5.01 µM (active)
Potency [17]: inactive
max response [18]: -5.93% and -2.13%
Potency [19]: inactive

From PubChem BioAssay (NCATS)
